# In all, about 48,000 compounds went through this assay and about 13,000 (27%) showed an effect of 50% or more. This is one part of the list.
# Tested on: Wolbachia pipientis
# Experiment: Anti-Wolbachia Cell-Based Screen
# Format: functional
# Design: scale not given: in the data most compounds retested in dose-response had high values
# Details: 5 µM
row,SMILES,Percent Effect [%]
1,COc1ccc(CNC(=O)CN2CCc3ccccc32)cc1,5.049
2,CCc1nc(CCn2cc(-c3nccn3C)nn2)no1,-10.63
3,CNC(=O)CN1CCC(CN(C)Cc2ccc(C)cc2C)CC1,95.31
4,COc1c(C2CCCN2C(=O)c2ccc(Cl)o2)c(C)nn1C (centres undefined),6.578
5,Cc1ccc(-c2ncc(C(=O)NCCNC(=O)C(C)C)s2)c(C)c1,-1.458
6,CCN(CC)C(=O)CSc1ncc[nH]1,45.3
7,Cc1nn(C)c(N(C)C)c1CNCc1cccnc1,7.028
8,CN1CCCc2cc(CNC(=O)c3cc[n+]([O-])cc3)ccc21,106.3
9,CN(CC(=O)N1CCCC1c1ccccn1)Cc1ccccc1 (centres undefined),-5.131
10,CC(NC(=O)NCc1cscn1)c1ccc(N2CCOCC2)cc1 (centres undefined),-18.24
11,CC(C)c1nnc(NCc2ccsc2)o1,-7.753
12,COc1cc(C(=O)O)ccc1OCC(=O)NCCc1ccccc1,92.84
13,COCCNC(=O)[C@H]1C[C@@H]2CCN(Cc3nccs3)C[C@H]2O1.O=C(O)C(F)(F)F,2.995
14,O=C(NCCOc1ccc2c(c1)OCO2)C1CC(=O)N(CC2CC2)C1 (centres undefined),4.084
15,CCOc1ccccc1OC1CCN(C(=O)c2cc[nH]n2)CC1,-11.18
16,COCC1Cn2nnc(-c3cnn(C)c3)c2CN1Cc1ccco1.O=C(O)C(F)(F)F (centres undefined),-7.435
17,CC(C)C(=O)NCc1ccnc(Oc2ccc(F)cc2)c1,-7.223
18,O=S(=O)(NCC1(O)CCCC1)c1ccccc1Br,2.398
19,Cc1cc2cccc(C(=O)N3CC[C@@H](N)[C@H](O)C3)c2o1,-9.123
20,CN(C)Cc1nnc(C2CCCN(c3nc(C(N)=O)cs3)C2)n1C (centres undefined),10.64
21,COCCNc1c(-c2ccc(Cl)cc2)c(=O)c1=O,106.9
22,CC(=O)c1cc(CC(=O)N2CCN(S(=O)(=O)c3ccccc3)CC2)cs1,-20.85
23,CCCNC(=O)c1ccc(NC(=O)c2cccc(OCC)c2)cc1,17.24
24,CCC(=O)NCC(=O)Nc1ncc(I)cc1C,-1.135
25,O=C1CC(c2ccc(C(=O)O)cc2)c2ncn(-c3ccccc3)c2N1 (centres undefined),13.74

row,SMILES,Percent Effect [%]
1,Cc1ccc(N2CC[C@H]3OCC[C@@]3(C(=O)NC(C)C)C2)nn1.O=C(O)C(F)(F)F,-2.332
2,Cc1cc2nc(C(C)C)cc(NCCc3cccn3C)n2n1,113.2
3,CCc1ccc(OCC(O)CN2CCN(CC)CC2)cc1 (centres undefined),71.19
4,NCc1cn(-c2ccccc2C(=O)NCc2cccc(Cl)c2)cn1,-5.254
5,CCN(CC(C)O)C(=O)Nc1cnn(CCOC)c1 (centres undefined),-12.18
6,CCc1cc(=O)[nH]c2nnc(SCC(=O)NC(C)C)n12,9.216
7,CNC(=O)CN1C(=O)CCC12CCCN(Cc1cccc(F)c1)C2.O=C(O)C(F)(F)F.O=C(O)C(F)(F)F (centres undefined),0.4911
8,CC(C)CNC(=O)[C@H]1CCS(=O)(=O)[C@@H]2CN(Cc3ccc(Cl)cc3)C[C@H]12.O=C(O)C(F)(F)F,20.84
9,Nc1nc(CCNc2ncnc3c2CCN(C(=O)C2CC2)C3)cs1,-7.691
10,Cc1nc(C)n(C2CCCN(C(=O)CCOc3cccc(F)c3)C2)n1 (centres undefined),103.4
11,COc1ccc(C(=O)NCc2cc(N3CCOCC3)ncn2)o1,-2.324
12,CCc1cnc(N2CCCC(CCC(N)=O)C2)nc1 (centres undefined),109.3
13,CCn1cnnc1C1CCN(C(=O)COc2ccccc2)CC1,2.9
14,CCCC(C)CS(=O)(=O)NCc1cccnc1N(C)C (centres undefined),13.21
15,CC1CCCN(c2ccccc2OCC(=O)NC2CCOCC2)C1 (centres undefined),10.97
16,COc1cccc(CCn2ccnc2-c2cn(C3CCNCC3)nn2)c1,111.7
17,CN(CCNC(=O)Nc1ccn(C)n1)Cc1ccc(F)cc1,87.45
18,CC1CN(C)CCN1C(=O)c1ccn(-c2cccc(Cl)c2)n1 (centres undefined),-2.456
19,COc1ccc([C@@H]2CN(Cc3ccncc3)C[C@H]2c2cc[nH]n2)cc1.O=C(O)CC(O)(CC(=O)O)C(=O)O,69.64
20,NC(=O)c1ccc(C(=O)N(Cc2ccc(O)cc2)CC2CC2)cc1,-2.707
21,O=C(NCc1cc(C2CC2)n(C2CCCC2)n1)C1CC1,118.5
22,CCN(C1CCN(C(=O)c2cccc(Cl)c2)CC1)S(C)(=O)=O,6.766
23,COCc1c(Cl)cccc1NC(=O)NCc1cccc(N(C)C)n1,23.29
24,CNC(=O)c1nc2c(s1)CCN(C(=O)c1ccccc1)CC2,-10.92
25,NC(=O)COCCNC(=O)Nc1sc2ccccc2c1Cl,6.222

row,SMILES,Percent Effect [%]
1,Cn1cc(CCNC(=O)CCc2ccc3c(c2)OCO3)cn1,-1.168
2,CCN(CC)C(CNC(=O)c1ccc(S(C)(=O)=O)cc1)c1ccco1 (centres undefined),12.65
3,Cc1cccc(N2CCN(S(=O)(=O)CCN)CC2)c1,-3.019
4,Cc1cc(CN(C)CC2(O)CCCN(CCC3CCCCC3)C2=O)no1 (centres undefined),-6.768
5,CC(O)CN1CCC(CN(C)Cc2cc(F)cc3cccnc23)CC1 (centres undefined),-9.016
6,Cn1cnc2c1C(C(=O)N1CCCO1)N(C(=O)c1ccccc1)CC2 (centres undefined),-3.517
7,Cc1cnn(C(C)C2CC2)c1NC(=O)c1ccncc1 (centres undefined),-0.2997
8,CCOc1cc(CNc2nnn(C)n2)ccc1OCc1ccc(Cl)cc1,121.9
9,COc1ccc(NC(C)C(=O)N2CCN(c3ncccn3)CC2)cn1 (centres undefined),-16.98
10,Cn1ccc(C(=O)NCc2ccccc2CN2CCCCC2)cc1=O,100.5
11,CO[C@H]1C[C@@H]2CN(C(=O)c3cccc4c3OCCO4)C[C@@H]2C1,78.24
12,O=S(=O)(NCCCN1CC=CC1)c1cncc(Cl)c1,-17.29
13,CCN(CCO)Cc1cn(-c2cccc(F)c2)nc1-c1ccc(C)o1,11.71
14,CN(C)CCCn1ccc(-c2cccc(-c3ccccn3)c2)n1,-1.271
15,COc1ccc(C(=O)N2C[C@@H](CN3CCCCC3)[C@@H](CO)C2)cc1Cl,-0.8846
16,COc1ccc(CN2C[C@@H](OCc3csc(C)n3)[C@H]3COC[C@H]32)cc1.O=C(O)C(F)(F)F,-4.618
17,CC(C)Oc1cccc(CC(=O)N(CC(N)=O)C2CCCC2)c1,-6.842
18,CNC(=O)C(C)(C)N1CCC[C@H]1C(=O)NC(C)(C)C,-3.15
19,CNS(=O)(=O)c1cccc(CNC(=O)CCc2ccsc2)c1,10.65
20,CC(C)c1nnc2n1CCN(C(=O)c1cc3cc(F)ccc3[nH]1)C2,98.88
21,O=C(NCc1cccs1)[C@H]1CO[C@H]2CCN(C3CCCC3)C[C@H]2C1.O=C(O)C(F)(F)F,106.7
22,COCCOc1cccc(C(=O)N2CCCC(n3ccnc3)C2)c1 (centres undefined),85.64
23,CC(C)c1nc2cc(NC(=O)Cn3ccc(=O)[nH]c3=O)ccc2o1,-1.465
24,CC(C)CN1CCCn2nc(CNC(=O)CCN)cc2C1,-4.677
25,COc1ccccc1N1CCC(N2CCOCC(CO)C2)CC1 (centres undefined),9.24

row,SMILES,Percent Effect [%]
1,CN(c1ccc(-c2nc(C3CC3)no2)cn1)C1CCOCC1,5.539
2,CC(C)c1cc(C(=O)N2CCC3(CCc4ccccc4C(=O)N3)C2)no1 (centres undefined),122.1
3,CCOc1ncccc1C(=O)N1CCCC1c1c(C)nn(C)c1Cl (centres undefined),122.7
4,O=C(CCN1CCOC(C(F)(F)F)C1)NCc1ccc(Cl)cc1 (centres undefined),-10.12
5,CCS(=O)(=O)N1CC[C@]2(C[C@@H](OCC3CC3)CO2)C1,-6.112
6,COCCNC(=O)[C@H]1CO[C@H]2CCN(Cc3cccs3)C[C@H]2C1,107.4
7,O=S(=O)(c1ccc2c(c1)CCC2)N1CCCC(Cn2cncn2)C1 (centres undefined),1.903
8,c1cn(-c2ccc(CN3CCCC3)cc2)c(-c2cc3n(n2)CCNC3)n1,4.696
9,CCS(=O)(=O)N1CCC(c2nnc(CN3CCOCC3)n2C)CC1,4.44
10,CCCOc1ccc(OCCN2CCOCS2(=O)=O)cc1,-1.298
11,CCN(CCNC(=O)c1cccc(C)c1C)C1CC1,95.34
12,COc1ccc(C(=O)N2C[C@@H](NC(=O)N(C)C)[C@H](C(C)C)C2)c(OC)n1,83.06
13,Cc1ccc(C(=O)Nc2ccccc2F)n1C,94.36
14,CC(C)(NCC(=O)NCC1CC1)c1ccc2c(c1)OCCO2,87.25
15,Cc1nc(C2CCN(C(=O)CO)CC2)cc(N2CCOCC2)n1,8.233
16,CC(C)N1CCC(NCc2cccnc2N(C)C)CC1,4.897
17,CCc1noc(CNc2cc3c(cc2Cl)OCCCO3)n1,-0.8134
18,O=C(C1CC1)N1C[C@H]2CCCN(S(=O)(=O)c3cccc(F)c3)[C@H]2C1,149
19,CC(C)n1cnnc1Cn1c(=O)cnc2ccccc21,-19.8
20,CCC(=O)N1CCCN(c2cncc(-n3nc(C)cc3C)n2)CC1,-2.482
21,CCOc1cc(C(=O)N2CCCC(c3cc(C(N)=O)[nH]n3)C2)ccn1 (centres undefined),-0.59
22,CCCS(=O)(=O)N1CC[C@@H]2[C@@H]1CC(=O)N2Cc1csc(C)n1,71.41
23,O=C(C1=CC2(CCNCC2)c2ccccc21)N1CCCC1,-0.6834
24,Cc1ccc(CN(Cc2ncc[nH]2)C2CC(C)(C)NC(C)(C)C2)o1.O=C(O)CC(O)(CC(=O)O)C(=O)O,124
